This passage reports growth results from PubChem BioAssay (NCI).

This is part of a sample that, as a whole, favours compounds with a hit. Of some 83,000 tested, about 20% had one in any assay.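 Negative percent growth values reflect cell death: -40 means 40% of the cells present at the start died, and -100 means all died.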 A number with no mark means an inactive call. The source made the active and inactive calls. How the source made its calls: active means growth percent below 10; inactive means the rest.

What all share (experiment): NCI-60 one-dose screen, 48 h (100 = growth as untreated, 0 = no growth, -100 = all killed)
Details in all cases: 10 µM unless noted

Assay [1] concerns HCT-15 colon.
The test system of assay [2] is HT29 colon.
The test system of assay [3] is SNB-75 CNS.
Assay [4] has as its system SNB-19 CNS.
Assay [5] deals with U251 CNS.
Assay [6] relates to PC-3 prostate.
For assay [7], the system named is SK-MEL-5 melanoma.
The subject of assay [8] is UACC-62 melanoma.
Assay [9] deals with LOX IMVI melanoma.
The subject of assay [10] is SK-MEL-28 melanoma.

On to `CNC(=O)c1c(NC(=O)c2ccc(C(C)(C)C)cc2)sc2c1CCC(=O)C2`, for which the growth in assay [1] was -20.5% (active); in assay [2] it was 3.63% (active); in [3], -27.8% (active); in assay [4] it was 17.7%; in [5] it was 4.12% (active); in [6] it was -0.67% (active). Further, the growth was -83.1% (active) in [7], 0.579% (active) in [8], 8.5% (active) in assay [9] and 12.2% in assay [10].

`NC(N)=N/N=C/c1ccc(Br)cc1`: the growth in assay [1] was 23.4%; in assay [2] it was 9.57% (active); in assay [3], 34%; in assay [4], 35.8%; in assay [5], 25.4%; in assay [6], 27.8%. The growth in [7] was 13.2%; in [8], 36.3%; in assay [9], 43%; in assay [10], 58.9%.

On to `CCCCCCCCc1cc[n+](CC(=O)c2ccc(Br)cc2)cc1`, for which the growth in [1] is 47%; in assay [2], -88.9% (active); in assay [3], 50.5%; in [4], 35.3%; in [5] it was -85.2% (active); in assay [6] it was 10.2%. For the same compound, the growth in assay [7] is -93.5% (active); in assay [8], -32.9% (active); in assay [9], -84.8% (active); in assay [10] it was 32.9%.

Take `CC1(C)CC(=O)c2c(ccc(C(=O)C[C@H](N)CO)c2N)O1`: the growth in assay [1] was 4.43% (active); in assay [2], 2.53% (active); in assay [3], 75.9%; in assay [4] it was 34.7%; in assay [5], 14.8%; in assay [6] it was 45.3%. Also, the growth in assay [7] was 47.2%; in assay [8], 11%; in assay [9], -61.7% (active); in [10], 38%.

In the case of `O=C(/C=C/C12c3ccccc3C(c3ccccc31)C1C(=O)NC(=O)C12)c1ccccc1` (stereo not given), the growth in assay [1] is 20%; in assay [2], 18.3%; in assay [3] it was -2.11% (active); in [4], 32.9%; in assay [5] it was 25.6%; in assay [6] it was 29.9%. In addition, the growth in assay [7] was 28.8%; in assay [8], 36.3%; in [9], 2.81% (active); in assay [10], 44.7%.

Turning to `CC12CC(C#N)CCC1O2` (stereo not given), the growth in assay [1] was 118%; in assay [2], 109%; in assay [3] it was 100%; in [4] it was 111%; in assay [5], 103%; in assay [6] it was 101%. For the same compound, the growth in [7] was 111%; in [8], 109%; in assay [9], 108%; in [10], 109%.

Regarding `COc1cc(/C=C/C(=O)c2cccc(-n3cc(-c4ccc(Cl)cc4)[nH]c3=O)c2)cc(OC)c1OC`, the growth in [1] was 40.3%; in [2], -12% (active); in assay [3] it was 84.9%; in [4], 75.5%; in [5] it was 30.9%; in assay [6], 47.7%. Also, the growth was 58.2% in assay [7], 72.4% in assay [8], -47.4% (active) in assay [9] and 86.5% in assay [10].

With `CS(=O)(=O)c1ccc(N/N=C/c2c(-c3ccc(S(C)(=O)=O)cc3)[nH]c3ccc(F)cc23)cc1`, the growth in assay [1] is 62.7%; in assay [2], 21.8%; in assay [3], 38.8%; in assay [4] it was 26.1%; in assay [5], 11.2%; in assay [6] it was 33.9%. For the same compound, the growth is -35.4% (active) in [7], 25.7% in assay [8], 3.68% (active) in [9] and 14.7% in assay [10].

On to `CCN(CC)CC(O)CNc1c2ccc(Cl)cc2nc2ccc(OC)cc12` (stereo not given), for which the growth in assay [1] is -6.56% (active); in assay [2], -4.13% (active); in assay [3], 58.4%; in assay [4], 57.3%; in assay [5], -28.3% (active); in [6] it was 16.6%. Further, the growth in [7] is -92.5% (active); in [8], 64.8%; in assay [9], -64.2% (active); in [10] it was -96.6% (active).

As for `N#Cc1c(NC(=O)c2ccccc2I)sc2c1CCCC2`, the growth is 21.5% in [1]; 17.4% in assay [2]; 16.7% in [3]; 39.2% in assay [4]; 29.7% in assay [5]; 47.1% in assay [6]. For the same compound, the growth in [7] is 19.2%; in assay [8], 38%; in assay [9], 36.8%; in assay [10], 64.1%.

Take `Cc1c(C(N)=O)sc2nc(C)n(/N=c3\scc(-c4ccccc4)n3Cc3ccccc3)c(=O)c12`: the growth in assay [1] is 14.9%; in assay [2], 79.5%; in [3], 54.8%; in assay [4], 29.4%; in assay [5], 7.76% (active); in assay [6], 1.97% (active). In addition, the growth is 7.44% (active) in [7], 27.7% in assay [8], 20.6% in [9] and 48.2% in [10].

As to `COc1ccc(N(C)c2nc(Cl)nc3cnn(C)c23)cc1`, the growth is 9.08% (active) in [1]; -9.42% (active) in assay [2]; 18.7% in assay [3]; 29.7% in assay [4]; 17.8% in assay [5]; 16.2% in [6]. Besides, the growth in assay [7] is -25.2% (active); in [8] it was 32%; in assay [9], 18.7%; in [10], 58.2%.

`N[C@H]1CCC[C@@H]1NCCCCN1C(=O)c2cccc3cccc(c23)C1=O`: the growth was 83.6% in assay [1]; 26.2% in assay [2]; 75.7% in assay [3]; 77% in assay [4]; 63% in assay [5]; 55% in [6]. Also, the growth in assay [7] was 91.6%; in assay [8], 95.7%; in assay [9] it was 26.1%; in assay [10] it was 90.3%.
